One experiment concerns the target RUNX1 (UniProt Q01196). The experiment in a line: RUNX1 binding intensity (PBM fluorescence), RUNX1 alone (arbitrary fluorescence units); higher = stronger binding. The conditions noted are these: RUNX1 concentration 2 nM; ETS1 concentration 0 nM. The protocol:
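Cooperative gcPBM on 36-bp genomic probes with neighbouring ETS1 and RUNX1 sites. Recombinant human RUNX1 (2 nM) was incubated alone or with ETS1 (25 nM) and detected with anti-RUNX1 antibody plus Alexa488 secondary. Values are medians over 4 replicate spots; the RUNX1+ETS1 data were normalised to the RUNX1-only data. The probes sit in constant array flanks that are not printed.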
Sequence of RUNX1 (Q01196 whole entry): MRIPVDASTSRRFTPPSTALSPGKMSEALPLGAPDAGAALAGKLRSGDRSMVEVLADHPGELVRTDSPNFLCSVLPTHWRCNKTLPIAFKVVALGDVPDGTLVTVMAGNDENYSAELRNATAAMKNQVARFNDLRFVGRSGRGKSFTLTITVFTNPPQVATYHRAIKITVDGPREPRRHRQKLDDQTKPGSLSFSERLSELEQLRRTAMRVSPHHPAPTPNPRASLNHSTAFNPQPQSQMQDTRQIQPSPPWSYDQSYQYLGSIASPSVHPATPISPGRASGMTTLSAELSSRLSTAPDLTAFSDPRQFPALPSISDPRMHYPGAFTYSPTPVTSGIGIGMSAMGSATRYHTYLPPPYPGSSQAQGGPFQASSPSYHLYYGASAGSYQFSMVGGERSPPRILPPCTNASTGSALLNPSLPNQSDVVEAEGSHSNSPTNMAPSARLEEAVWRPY
TACAGCCAGGAAATGGGGAGGGTGCTGCGGGCGGCA came in with an RUNX1 binding intensity of 742.

Turning to CGGCATCTGACAGGATGTGGGCAGGGAGAGAGAGAC, the RUNX1 binding intensity was found to be 1270.

Turning to CAGCAGAGGCGCGGATGTGGTTAAACGAGTGCCGTC, the RUNX1 binding intensity is 876.

Sequence AACAGTACTTCCGGGGCAAGTGAGCGCCCACAAGGC returned an RUNX1 binding intensity of 806.

Another experiment has as its target T1, ETS1 (UniProt P14921).
T1 sequence: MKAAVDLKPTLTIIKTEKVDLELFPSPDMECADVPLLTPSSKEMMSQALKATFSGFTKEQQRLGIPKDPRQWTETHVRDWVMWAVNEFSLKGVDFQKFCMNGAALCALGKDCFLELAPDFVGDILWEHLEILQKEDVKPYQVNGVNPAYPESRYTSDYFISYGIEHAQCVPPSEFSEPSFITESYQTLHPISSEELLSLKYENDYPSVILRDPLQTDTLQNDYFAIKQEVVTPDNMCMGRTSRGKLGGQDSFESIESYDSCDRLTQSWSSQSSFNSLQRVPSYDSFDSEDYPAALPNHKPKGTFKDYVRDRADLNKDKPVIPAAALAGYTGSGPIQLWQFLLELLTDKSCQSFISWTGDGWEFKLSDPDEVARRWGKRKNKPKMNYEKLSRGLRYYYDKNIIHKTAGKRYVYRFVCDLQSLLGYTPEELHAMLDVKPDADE
The experiment in a line: ETS1 binding intensity (PBM fluorescence) in presence of RUNX1, normalised to ETS1-only experiment (arbitrary fluorescence units); higher = stronger binding. The conditions noted are these: ETS1 concentration 1 nM; RUNX1 concentration 25 nM.
Turning to AAAAAATGGAGGAAGTTACCTCCAGTGGTTTTGTGA, the ETS1 binding intensity is 1310.

Turning to GGGGGAATGTAGGAAGTATCATCGCCCACAAGAAAG, the ETS1 binding intensity is 807.

On to GGCGGCCTCAACTTCCGCGGTGGGACTCCGGAGCAG, for which the ETS1 binding intensity was determined as 445.

GCGCCCCGTCCTTCCGCAGCCCAACCGCCTCTTCCC: the ETS1 binding intensity worked out at 383.

With TCGCTTCCTGCTCCACTTCTCGGCGCCCACATCTCC, the ETS1 binding intensity was 523.

On to TACAGCCAGGAAATGGGGAGGGTGCTGCGGGCGGCA, for which the ETS1 binding intensity came to 1680.

Consider TGGGATTCTCACTTCCGATCAGCGGTCCTGAACCCG, for which the ETS1 binding intensity is 622.

Turning to CCGCCCTCCACCGAGTTCCGGCCACAGAGCGGGCCC, the ETS1 binding intensity is 547.

For GCTGTCCATTTCCGAGATGTTAATGCGGGATCTTGC, the ETS1 binding intensity amounted to 628.

As for AATTGTCAATGGCAGGAAGCCACCACATGAAGAGAT, the ETS1 binding intensity came out at 1650.

On to TAACGCGAGAACTTCCTGCGGGCCACGCCCTCTTTC, for which the ETS1 binding intensity came to 462.

TTCAAAGGAGTCCAAGGAAGTGGTTTAACAGCGATG: the ETS1 binding intensity was found to be 1400.

Consider CGGCATCTGACAGGATGTGGGCAGGGAGAGAGAGAC, for which the ETS1 binding intensity is 9220.

As for ACACCGCTCAGGAAGACAAAGCCACACCTCACACCG, the ETS1 binding intensity amounted to 356.

As for CTGCTGGGCCCCTTCCTGTCAGCGGTTGCTCTTTAC, the ETS1 binding intensity amounted to 716.

On to CAGGCCTGTGATTTCCTCTGAGTGGTTTTCTTGGCC, for which the ETS1 binding intensity was determined as 401.

Turning to TGGAATTGAAAGGAAGCTGGCGCCACCGCAGAGGAC, the ETS1 binding intensity amounted to 2830.

As to AACATTACGGAAGTTTCTCTACCCATGCGGTGTCTC, the ETS1 binding intensity is 683.

Regarding CGAAGAGGAAGCCCCTGTATCACCCCACAAGAAGCC, the ETS1 binding intensity was determined as 555.

For GAATCACCATTTCCTCACTCCCACACAACCATGTTG, the ETS1 binding intensity came out at 417.

Consider CTCTGAAGGAAGTGATGTTAGACGGCTGTGGGTGGT, for which the ETS1 binding intensity was 785.

As to TTCATCTACTTCCCGCCACACCCACAGAGAAGCCCA, the ETS1 binding intensity was determined as 377.

Consider AGCACGCCGGGAAATGGAGTCTCAGGTGGTTTTTAA, for which the ETS1 binding intensity is 364.

On to TGAGTCATTTCCTGGGTGGGGGCCACAAGACCAGGT, for which the ETS1 binding intensity amounted to 553.

Consider AGAGGAAGTAAATTCTAACAGTGGAAACCACAGATT, for which the ETS1 binding intensity was determined as 2290.

Consider GGAAAGCGGAAGAAAAAAGCAAGATGGGACCGCAAG, for which the ETS1 binding intensity is 928.

In the case of CCTCTCAACAGCATTTCCTGGTGGTCAGATATCTGA, the ETS1 binding intensity was 587.

Consider GAGCAACCAGGAAGAGCTTTGGCTGTGGGCTAAGAT, for which the ETS1 binding intensity stood at 441.

Take CTGCACAGGGAAGTGAGTGTCGAGCTCACCGCACCG: the ETS1 binding intensity came to 690.

Consider GCACGCGCCGGGCGGAACCCACAGGCCTGGAAGCGA, for which the ETS1 binding intensity is 803.

Take CCTGTTCCGGGCTCCGTACACCCAGGCCCGCAGCTG: the ETS1 binding intensity turned out to be 494.

For CAGCAGAGGCGCGGATGTGGTTAAACGAGTGCCGTC, the ETS1 binding intensity stood at 6770.

Regarding CTGCACAAGGAAGCGCCTGTGTTGCTGTGGGCGGAG, the ETS1 binding intensity was found to be 402.

On to TCGCATAGCCGGGAAGCGCGGTGGAGGTTGTTGGGG, for which the ETS1 binding intensity worked out at 473.

For GTGCAGGCCGGAAGGAAAAGGGTTGTGGGGCTCATT, the ETS1 binding intensity amounted to 1420.

As for AGAACAGGATGTTCTGAGTACAGCATGAACCTCAAA, the ETS1 binding intensity stood at 1210.

For the sequence AACAGTACTTCCGGGGCAAGTGAGCGCCCACAAGGC, the ETS1 binding intensity turned out to be 1300.

TAGCAGGAAGCCGATTCGCCCTATATGCAACCACTT: the ETS1 binding intensity was 570.

In the case of TTTAAGGGCGGAAAGGCTTTAGCCGCAAAATGGCTT, the ETS1 binding intensity worked out at 2380.

In the case of GCTCTGGCGGAAGATGTCCCTGCGGTGCAGCTGCCG, the ETS1 binding intensity was 465.

Source of the values: the supplement of paper PMC10681739.
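For RUNX1 binding intensity (PBM fluorescence), RUNX1 alone in this document: Full-length recombinant human RUNX1 bound to double-stranded 36-bp genomic probes on a high-density microarray, scored as Alexa488 fluorescence per spot via anti-RUNX1 antibody, median of four replicate spots.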
